Experimental data: PubChem BioAssay AID488854 (National Center for Advancing Translational Sciences (NCATS), 2010)
Results filed as inconclusive are left out. A number with no mark means an inactive call. The source made the active and inactive calls. The call rests on the fitted dose curve; in most records, active means well fitted activation curve with a large enough effect; inconclusive means small, poorly fitted or top-dose-only effect; inactive means no such curve, though single readings can be large or run the other way.

target: Lysosomal acid glucosylceramidase (Homo sapiens) (UniProt P04062); assay: qHTS Assay for Inhibitors and Activators of N370S glucocerebrosidase as a Potential Chaperone Treatment of Gaucher Disease: Confirmation for Probe SAR; conditions: N370S GC spleen homogenate, 4MU-glucoside fluorescence; series mostly up to 57.5 µM; activity change, positive = activation: at the top concentration
Sequence (P04062 whole entry N409S): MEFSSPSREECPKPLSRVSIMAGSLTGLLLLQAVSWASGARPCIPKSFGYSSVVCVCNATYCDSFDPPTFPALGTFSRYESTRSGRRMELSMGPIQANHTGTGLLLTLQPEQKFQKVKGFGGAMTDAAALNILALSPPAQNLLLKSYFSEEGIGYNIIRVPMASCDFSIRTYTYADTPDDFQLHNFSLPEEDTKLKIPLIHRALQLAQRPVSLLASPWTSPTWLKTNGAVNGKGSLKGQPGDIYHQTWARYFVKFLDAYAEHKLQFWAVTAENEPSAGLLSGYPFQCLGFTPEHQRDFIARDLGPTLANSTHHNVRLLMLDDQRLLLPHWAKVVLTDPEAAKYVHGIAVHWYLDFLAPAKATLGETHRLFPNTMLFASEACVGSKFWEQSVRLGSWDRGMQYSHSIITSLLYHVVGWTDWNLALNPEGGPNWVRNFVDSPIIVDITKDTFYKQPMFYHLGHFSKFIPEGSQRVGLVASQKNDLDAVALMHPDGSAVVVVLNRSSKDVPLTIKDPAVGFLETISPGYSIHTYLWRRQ
Description: NIH Chemical Genomics Center [NCGC] NIH Molecular Libraries Probe Production Centers Network [MLPCN] MLPCN Grant: MH086442-01 Assay Submitter (PI): Wei Zheng Glucocerebrosidase (GC) catalyzes the hydrolysis of beta-glucocerebroside to glucose and ceramide in lysosomes. Mutations in the glucocerebrosidase gene result in Gaucher disease, an autosomal recessive lysosomal storage disorder. Many of the mutations encountered in patients with Gaucher disease are missense alterations that may cause misfolding, decreased stability and/or mistrafficking of this lysosomal protein. […] These inhibitors include iminosugar analogs and three non-iminosugar inhibitors identified from a previous HTS of 62,000 compounds with the wild type recombinant enzyme. However, the enhancement of enzyme activity by the chaperone action of an enzyme inhibitor must be balanced against the direct inhibition of the enzyme. An enzyme activator could also function as a chaperone by binding to the enzyme and helping to correct its misfolding and mistrafficking. While activators for GC have not yet been identified, they may have better therapeutic potential than inhibitors. Therefore the discovery and development of chemical activators may provide a new strategy for the chaperone therapy. We have optimized a new assay using N370S mutant GC derived from the spleen of a Gaucher patient. […] In addition, the MLPCN compound library has expanded, which increases the chance of finding new and better probes.
NCGC Assay Protocol Summary: This is a fluorogenic enzyme assay with 4-methylumbelliferyl-beta-D-glucopyranoside as the substrate and N370S glucocerebrosidase from human spleen homogenate as the enzyme preparation. Upon the hydrolysis of this fluorogenic substrate, the resulting product, […] which can be detected by a standard fluorescence plate reader. Data were normalized to the controls for basal activity (without enzyme) and 100% activity (with enzyme). The AC50 values were determined from concentration-response data modeled with the standard Hill equation. Assay buffer: 50 mM citric acid (titrated with potassium phosphate to pH 5.0), 100 mM potassium chloride, 10 mM sodium chloride, 1 mM magnesium chloride, 0.01% Tween-20. 1536-well assay protocol: (1) Add 2 ul/well of spleen homogenate (27 ug final) (2) Add 23 nL compounds in DMSO solution. The final titration was 0.5 nM to 58 uM. (3) Add 2 ul of substrate (1 mM final) (4) Incubate at 37C for 40 min. (5) Add 2 ul stop solution (1M NaOH and 1M Glycine mixture, pH 10) (6) Detect the assay plate in a ViewLux plate reader (PerkinElmer) with Ex=365 nm and Em=440nm. Keywords: Glucocerebrosidase, beta-glucosidase, Gaucher Disease, pharmacological chaperone, chaperone therapy, high throughput screening, glucocerebrosidase inhibitor, MLSMR, MLSCN, NIH Roadmap, qHTS and NCGC

Structure (SMILES)	activity change, positive = activation	Potency
CC(=O)Nc1ccccc1NC(=O)c1cnn2c(C)cc(C)nc12	22.1%	–
Cc1cc(C)n2ncc(C(=O)Nc3cccc(C#N)c3)c2n1	5.97% [at 19 µM]	–
Cc1ccc(NC(=O)c2cnn3c(C)cc(C)nc23)cc1	–	3.26 µM (active)
C#Cc1ccc(NC(=O)c2cnn3c(C)cc(C)nc23)cc1	–	0.366 µM (active)
Cc1cc(C)n2ncc(C(=O)Nc3ccccc3C)c2n1	–	16.3 µM (active)
COc1ccc(NC(=O)c2cnn3c(C)cc(C)nc23)cc1F	–	0.819 µM (active)
Cc1cccc(NC(=O)c2cnn3c(C)cc(C)nc23)c1	–	3.66 µM (active)
